Only some compounds are listed: those with a hit (about 2.6% of all), similar ones and a draw of the others.
AmpC inh det = inhibitors of E. coli AmpC beta-lactamase with detergent. P00811. purified AmpC, nitrocefin hydrolysis with detergent. Potency, µM (series often up to 28.7 µM), inactives show top-dose activity change, negative = inhibition. 71,000 compounds, 0.09% hits; active = well fitted curve in the direction sought with a large enough effect; inconclusive = small, poorly fitted or top-dose-only effect; note: % is set by controls: 0 for no effect and ±100 for the full control effect
Target sequence (P00811 whole entry, looked up): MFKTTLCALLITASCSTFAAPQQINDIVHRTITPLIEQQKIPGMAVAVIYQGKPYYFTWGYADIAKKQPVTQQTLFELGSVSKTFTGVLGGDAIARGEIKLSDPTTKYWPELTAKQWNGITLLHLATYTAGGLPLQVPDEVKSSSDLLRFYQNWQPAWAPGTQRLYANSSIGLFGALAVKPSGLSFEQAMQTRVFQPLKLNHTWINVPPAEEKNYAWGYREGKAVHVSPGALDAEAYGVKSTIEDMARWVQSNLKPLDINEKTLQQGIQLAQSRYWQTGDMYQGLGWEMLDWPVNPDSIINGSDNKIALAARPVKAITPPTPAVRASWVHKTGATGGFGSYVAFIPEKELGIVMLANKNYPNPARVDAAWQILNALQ
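E. coli AmpC (5.3 nM) in 20 mM phosphate pH 7.0 with 0.01% Triton X-100, preincubated 15 min RT with compound; nitrocefin (2 uL of 800 uM stock) hydrolysis followed by 480 nm absorbance every 20 s over 4 min.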
Anthrax LT inh = inhibitors of anthrax lethal toxin internalization; Cells, anthrax lethal toxin internalization, FRET ratio (460/530); Potency, µM (highest dose often 40 µM), for the others: at the top dose activity change, negative = inhibition, actives largely listed as inhibitors; 70,000 compounds, 0.67% hits; AID 912; note: % is set by controls: 0 for no effect and ±100 for the full control effect; nearly all actives have a fitted effect of over 50% in size
Prx2 Sm inh = blocks S. mansoni peroxiredoxin 2 enzymatic activity; S. mansoni Prx2 activity coupled to TGR/GSH (TGR is thioredoxin glutathione reductase), NADPH fluorescence loss, qHTS; Potency, µM; 65,000 compounds, 0.07% hits; AID 448
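Activity is read as the drop in NADPH fluorescence (365/450 nm), recorded every 30 sec for 8 min after H2O2 addition. Prx2 is coupled to TGR-driven NADPH oxidation through glutathione, in phosphate buffer pH 7.4.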
AmpC inh no det = AmpC beta-lactamase inhibition, detergent-free assay. P00811. AmpC nitrocefin hydrolysis, absorbance 480 nm, no detergent. Potency, µM (series often up to 28.7 µM), for inactives: at the top dose activity change, negative = inhibition. 71,000 compounds, 1.8% hits. AID 585; note: % of control where 0% means no effect
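AmpC in 20 mM phosphate buffer pH 7.0 was preincubated 15 min at room temperature with compounds. Nitrocefin (800 uM stock) was then added and hydrolysis followed at 480 nm every 20 s for 4 min.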
Numbers without * were called inactive; u = inconclusive; x = not tested or not shown; [ ] = remark or other dose. Unless noted, calls come from the whole dose curve. Potency is the fitted concentration of half-maximal effect.

SMILES | AmpC inh det | Anthrax LT inh | Prx2 Sm inh | AmpC inh no det
CCC(C)NC(=O)CCS(=O)(=O)c1ccc2c(c1)n(C)c(=O)c(=O)n2C (stereo not drawn) | 13% | -8% | >57 | 4µM*[single pt active]
CSc1cccc(NC(=O)c2nnn(Cc3ccccc3)c2N)c1 | -2% | u | >57 | -16%
O=C(Nc1ccccc1-c1nc2ccccc2o1)c1ccc2c(c1)OCCO2 | 5% | -17% | >57 | -21%
CN(C)c1oc(-c2ccccc2F)nc1C#N | 13% | -3% | >57 | 4µM*[single pt active]
Cn1cccc1Cc1nnc(SCC(=O)NC2CCCC2)n1-c1ccc(F)cc1 | 15% | -24% | >57 | 4µM*[single pt active]
CSc1nc(N)c(C#N)c(-c2ccc(Cl)cc2)c1C#N | -4% | u | >57 | u
COc1ccc(OC)c(Nc2nc(-c3cccs3)cs2)c1 | 13% | u | >57 | 4%
Cc1ccnc(NC(=O)CCC(=O)N(CC(=O)NCC2CCCO2)Cc2ccc(F)cc2)c1 (stereo not drawn) | 3% | 13% | >57 | 62%
NC(=NCc1ccc(Cl)c(Cl)c1)NC(=O)c1nc(Cl)c(N)nc1N | 0% | u | >11 | 13µM*[single pt active]
Cn1cc(C(=O)c2ccc(Cl)cc2)cc1-c1nc2ccccc2n1C | 18% | 13µM* | >57 | 35%
O=C(O)c1cc(N=Nc2ccc([As](=O)(O)O)cc2)ccc1O | -4%[5.75 µM] | u | x | 1%[5.75 µM]
O=c1[nH]c(CN2CCc3ccccc32)nc2scc(-c3cccs3)c12 | -4% | u | >57 | 0.79µM*
Cc1ccc(S(=O)(=O)C2(C(=O)NCc3ccc4c(c3)OCO4)CC2)cc1 | 11% | 1% | >57 | 4µM*[single pt active]
CCOc1ccc2nc(NC(=O)C3CCCN(S(=O)(=O)c4c(C)noc4C)C3)sc2c1 (stereo not drawn) | 10% | u | >57 | 4µM*[single pt active]
c1cncc(CNc2ncncc2-c2ccoc2)c1 | 4% | 6% | >57 | 46%
Cc1cc(NC(=O)c2cc(-c3cccs3)nc3ccccc23)no1 | 5% | u | >57 | 4µM*[single pt active]
CC(C)COc1ccc(C2NC(=O)NC2=O)cc1 (stereo not drawn) | 2% | u | >57 | 2%
C=CCn1c(COc2ccc(F)cc2)nnc1SCC(=O)NC(=O)NCc1ccco1 | -3% | 0% | >57 | 1%
Cc1cc(Cc2cc(C)cc(C(C)(C)C)c2O)c(O)c(Cc2cc(C)cc(C(C)(C)C)c2O)c1 | -2%[5.75 µM] | 3.2µM* | >57 | -25%[5.75 µM]
Cc1cc(NC(=O)CSc2nc(C(C)C)nc3sc(C)c(C)c23)no1 | -1% | -3% | >57 | 10%
CCOC(=O)N1CCN(C(=O)C2CCCN(S(=O)(=O)c3cccnc3)C2)CC1 (stereo not drawn) | 14% | 1% | >57 | 4µM*[single pt active]
Cc1cccc(-c2nc(CS(=O)CC(=O)N3CCN(C)CC3)c(C)o2)c1 (stereo not drawn) | 10% | 4% | >57 | 4µM*[single pt active]
CCCCCCCCCCCC1=C(O)C(=O)C=C(O)C1=O | -14% | u | >57 | 4µM*
CCCCN(CC)CCCNC(=O)c1cc2cc3ccc(OC)cc3nc2o1 | -3% | 13µM* | >57 | 34%
CCCC[C@@H]1C[C@H]1C(NC(=O)c1ccccc1)c1ccccc1 (stereo partly drawn) | -2% | 2% | >57 | -20%
SMILES | AmpC inh det | Anthrax LT inh | Prx2 Sm inh | AmpC inh no det
Cc1cc(C(=O)NCCN2CCCCC2C)n(-c2ccccc2)n1 (stereo not drawn) | 5% | -4% | >57 | -14%
Nc1ccc(-c2cc(N)n(-c3ccccc3)n2)cc1 | -4% | u | >57 | 35%
CCOC(=O)C1C(=O)CC(C)(O)C(C(=O)OCC)C1c1ccc2c(c1)OCO2 (stereo not drawn) | 0% | -6% | >57 | 23%
COc1ccc2nc(NC(=O)C3CCN(S(=O)(=O)c4cccc5nsnc45)CC3)sc2c1 | 1% | 13µM* | >57 | 7%
Cn1c(Cn2c(=O)sc3ccccc32)nnc1SCC(=O)N1CCc2ccccc21 | 12% | -4% | >57 | 4µM*[single pt active]
COc1cccc(-c2cc(C(=O)NCc3ccc(Cl)cc3)no2)c1 | 3% | 5% | x | 13µM*[single pt active]
COc1ccc(N2CSC3=C(C#N)C(c4cc(OC)c(OC)cc4OC)CC(=O)N3C2)c(OC)c1 (stereo not drawn) | 12% | -13% | >57 | 96%
Cc1onc(-c2c(F)cccc2Cl)c1C(=O)N[C@@H]1C(=O)N2[C@H]1SC(C)(C)[C@H]2C(=O)O | 0.04µM* | u | >57 | 0.025µM*
O=C(CC1SC2=NCCN2C1=O)Nc1ccc(Br)cc1 (stereo not drawn) | -2% | u | >57 | 8%

Source: PubChem
